According to PubChem BioAssay (NCATS):
Inconclusive results are not listed. Calls of active or inactive are those of the source. The call rests on the fitted dose curve; in most records, active means well fitted curve in the direction sought with a large enough effect; inconclusive means small, poorly fitted or top-dose-only effect, or another doubt; inactive means no such curve, though single readings can be large; an effect the other way counts as inactive or inconclusive.

Experiments:
[1] = biological target: Rap guanine nucleotide exchange factor 3 (Homo sapiens) (UniProt O95398); assay: Confirmatory qHTS for agonist of cAMP-regulated guanine nucleotide exchange factor 3 (EPAC1) (AID 1645881); conditions: EPAC1 Rap1B BODIPY-GDP exchange fluorescence; series mostly up to 154 µM;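 further: EPAC1 catalysed release of BODIPY-GDP from Rap1B seen as fluorescence loss; 100% = effect of cAMP agonist control; nearly all actives have a fitted effect of over 75% in size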
[2] = biological target: Rap guanine nucleotide exchange factor 4 (Homo sapiens) (UniProt Q8WZA2); assay: Confirmatory qHTS for agonist of cAMP-regulated guanine nucleotide exchange factor 4 (EPAC2) (AID 1645884); conditions: EPAC2 GEF activity, Rap1B-BODIPY-GDP fluorescence; series mostly up to 154 µM;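 further: nucleotide exchange releases bodipy-GDP from Rap1 and this lowers its fluorescence; nearly all actives have a fitted effect of over 65% in size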; further: potency means the concentration at half of the fitted maximal effect; on activation: on the % scale 0 is the no-effect control and ±100 the full control effect
[3] = biological target: Rap guanine nucleotide exchange factor 4 (Homo sapiens) (UniProt Q8WZA2); assay: Confirmatory qHTS for antagonist of cAMP-regulated guanine nucleotide exchange factor 4 (EPAC2) (AID 1645885); conditions: EPAC2 Rap1B-BODIPY-GDP exchange fluorescence, biochemical; series mostly up to 12.7 µM; further: nearly all actives have a fitted effect of over 25% in size; further: potency means the concentration at half of the fitted maximal effect; on activity change, negative = inhibition: on the % scale 0 is the no-effect control and ±100 the full control effect
[4] = biological target: Rap guanine nucleotide exchange factor 3 (Homo sapiens) (UniProt O95398); assay: Counterscreen qHTS for antagonist of cAMP-regulated guanine nucleotide exchange factor 3 (EPAC1) (AID 1645888); conditions: Rap1B-BODIPY-GDP nucleotide exchange, fluorescence; series mostly up to 154 µM;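 further: fluorescence loss as bound BODIPY-GDP is released from Rap1B; % of control where 0% means no effect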
How it was run: (§1)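 Measured: fluorescence of BODIPY-GDP bound to Rap1B, which falls as exchange proceeds. Conditions include 50 uM competing GDP, 5 and 30 min reads, and a later cAMP challenge for antagonist detection.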

[5] = biological target: Rap guanine nucleotide exchange factor 3 (Homo sapiens) (UniProt O95398); assay: Counterscreen qHTS for agonist of cAMP-regulated guanine nucleotide exchange factor 3 (EPAC1) (AID 1645889); conditions: EPAC1 Rap1B-BODIPY-GDP exchange, fluorescence; series mostly up to 154 µM; further: nearly all actives have a fitted effect of over 40% in size; further: potency means the concentration at half of the fitted maximal effect; on activation: % of control where 0% means no effect
How it was run: as §1

Chain of Rap guanine nucleotide exchange factor 3 (Homo sapiens) (O95398 whole entry, looked up): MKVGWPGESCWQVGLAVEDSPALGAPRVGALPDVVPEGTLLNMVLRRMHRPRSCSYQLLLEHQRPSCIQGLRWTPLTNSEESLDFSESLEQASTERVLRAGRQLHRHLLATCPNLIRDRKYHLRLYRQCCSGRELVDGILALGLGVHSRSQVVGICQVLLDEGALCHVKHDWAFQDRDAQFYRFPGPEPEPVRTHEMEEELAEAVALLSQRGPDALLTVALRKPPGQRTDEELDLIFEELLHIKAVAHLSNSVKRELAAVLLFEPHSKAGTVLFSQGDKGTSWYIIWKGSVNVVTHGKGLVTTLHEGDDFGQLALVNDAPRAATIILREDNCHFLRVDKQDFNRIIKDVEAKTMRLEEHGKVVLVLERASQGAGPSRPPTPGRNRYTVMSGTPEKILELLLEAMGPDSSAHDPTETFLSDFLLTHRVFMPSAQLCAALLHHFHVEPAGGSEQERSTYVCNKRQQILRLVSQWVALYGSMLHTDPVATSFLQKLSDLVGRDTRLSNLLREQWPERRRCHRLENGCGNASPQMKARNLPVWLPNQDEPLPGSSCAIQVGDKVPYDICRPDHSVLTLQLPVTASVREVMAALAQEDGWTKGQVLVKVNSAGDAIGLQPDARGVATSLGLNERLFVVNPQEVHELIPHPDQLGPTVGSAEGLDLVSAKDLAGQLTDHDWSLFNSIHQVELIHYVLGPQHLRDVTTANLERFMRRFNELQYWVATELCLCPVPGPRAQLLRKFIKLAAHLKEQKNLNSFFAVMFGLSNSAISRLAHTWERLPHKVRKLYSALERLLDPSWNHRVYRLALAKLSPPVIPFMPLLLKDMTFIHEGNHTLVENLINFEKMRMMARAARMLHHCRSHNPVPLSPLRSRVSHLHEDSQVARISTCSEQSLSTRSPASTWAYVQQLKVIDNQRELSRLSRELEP
Chain of Rap guanine nucleotide exchange factor 4 (Homo sapiens) (Q8WZA2 whole entry, looked up): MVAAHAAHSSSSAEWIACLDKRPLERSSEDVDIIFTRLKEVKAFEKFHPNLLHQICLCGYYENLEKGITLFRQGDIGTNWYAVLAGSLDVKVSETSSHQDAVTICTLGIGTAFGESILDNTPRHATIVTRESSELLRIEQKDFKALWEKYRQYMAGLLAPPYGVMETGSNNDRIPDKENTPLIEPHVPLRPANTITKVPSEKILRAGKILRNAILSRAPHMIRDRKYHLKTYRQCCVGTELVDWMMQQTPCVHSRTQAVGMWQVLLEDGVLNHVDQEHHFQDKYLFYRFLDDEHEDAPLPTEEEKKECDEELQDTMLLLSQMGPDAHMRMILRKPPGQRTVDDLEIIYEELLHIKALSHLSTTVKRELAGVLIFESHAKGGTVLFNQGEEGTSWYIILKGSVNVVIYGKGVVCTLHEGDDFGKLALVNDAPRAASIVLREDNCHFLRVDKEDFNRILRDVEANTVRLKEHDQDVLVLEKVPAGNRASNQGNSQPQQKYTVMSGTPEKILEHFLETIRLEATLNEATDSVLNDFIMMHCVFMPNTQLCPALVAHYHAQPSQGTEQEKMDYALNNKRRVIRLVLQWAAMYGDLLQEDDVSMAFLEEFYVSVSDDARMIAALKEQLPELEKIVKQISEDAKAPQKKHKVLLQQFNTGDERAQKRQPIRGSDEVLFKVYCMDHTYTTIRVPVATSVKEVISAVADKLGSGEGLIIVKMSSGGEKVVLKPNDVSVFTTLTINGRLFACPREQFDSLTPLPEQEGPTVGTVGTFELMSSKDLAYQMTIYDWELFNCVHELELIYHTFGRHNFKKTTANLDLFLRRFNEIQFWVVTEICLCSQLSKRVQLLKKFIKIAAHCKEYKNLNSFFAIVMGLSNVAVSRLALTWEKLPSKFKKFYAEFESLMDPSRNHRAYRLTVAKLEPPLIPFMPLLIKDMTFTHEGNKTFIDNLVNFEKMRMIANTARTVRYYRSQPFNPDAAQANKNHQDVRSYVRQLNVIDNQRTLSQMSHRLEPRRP

CC(C)C[C@H]1CNC(=O)C(=O)N1C[C@@H]1CCCN1C[C@H](Cc1ccc(O)cc1)N1C[C@H](Cc2ccccc2)N(CC2CCCCC2)C(=O)C1=O
inactive: Potency [1] | Potency [2] | Potency [4] | Potency [5]
active: Potency [3] 47.8 µM

O=C(Nc1c2c(nc3ccccc13)CCCC2)c1ccccc1F
inactive: Potency [1] | activation [2] -3.93% [at 17.1 µM, percent relative to cAMP agonist control] | Potency [3] | activity change, negative = inhibition [4] -18.6% [at 30.8 µM] | activation [5] 12.9% [at 30.8 µM]

COC1=C(Nc2ccc(O)cc2)C(=O)c2ccccc2C1=O
inactive: Potency [1] | activation [2] 5% [at 17.1 µM, percent relative to cAMP agonist control] | Potency [3] | activity change, negative = inhibition [4] 4.79% [at 30.8 µM] | activation [5] 25.2% [at 30.8 µM]

CC1(NC(=O)CCc2nc3sc4c(c3c(=O)[nH]2)CCCC4)CCS(=O)(=O)C1 (stereo not given)
inactive: Potency [1] | activation [2] 0.392% [at 17.1 µM, percent relative to cAMP agonist control] | Potency [3] | activity change, negative = inhibition [4] -17% [at 30.8 µM] | activation [5] 8.58% [at 30.8 µM]

CCC(=O)N(CCC1(c2ccccc2OC)CCOC(C(C)C)C1)Cc1ccco1 (stereo not given)
inactive: Potency [1] | activation [2] -0.808% [at 17.1 µM, percent relative to cAMP agonist control] | Potency [3] | activity change, negative = inhibition [4] -14.7% [at 30.8 µM] | activation [5] 10.9% [at 30.8 µM]

Cc1cccc(C)c1-c1ccc(CN2C(CC(C)C)C(=O)N(Cc3cn(CCO)nn3)CCS2(=O)=O)cc1 (stereo not given)
inactive: Potency [1] | activation [2] -6.44% [at 17.1 µM, percent relative to cAMP agonist control] | Potency [3] | activity change, negative = inhibition [4] 9.55% [at 30.8 µM] | activation [5] 18.7% [at 30.8 µM]

COc1ccccc1C(=O)Nc1nnc(SCc2cc(=O)c3ccccc3[nH]2)s1
inactive: Potency [1] | Potency [2] | outcome [3] inactive [at 12.7 µM] | Potency [4] | Potency [5]

N#CC1=C(N)Oc2cc(N)ccc2C1c1ccc(Cl)cc1 (stereo not given)
active: Potency [3] 47.8 µM
inactive: Potency [1] | Potency [2] | Potency [4] | Potency [5]

Cc1nn(-c2ccccc2)c(Cl)c1/C=C1\SC(=S)N(CCCCCC(=O)O)C1=O
inactive: Potency [1] | activation [2] -0.0903% [at 17.1 µM, percent relative to cAMP agonist control] | Potency [3] | activity change, negative = inhibition [4] -15.3% [at 30.8 µM] | activation [5] 22.3% [at 30.8 µM]

N#Cc1c(SCC(=O)Nc2cccc(C(F)(F)F)c2)sc2c(O)cc(=O)[nH]c12
inactive: Potency [1] | activation [2] 0% [at 17.1 µM, percent relative to cAMP agonist control] | Potency [3] | activity change, negative = inhibition [4] -10.8% [at 30.8 µM] | activation [5] 17.2% [at 30.8 µM]

CCC(C(=O)O)N1C(=O)/C(=C/C(C)=C/c2ccccc2)SC1=S (stereo not given)
inactive: Potency [1] | Potency [2] | Potency [4] | Potency [5]
active: Potency [3] 75.7 µM

C/C(CC(=O)N1CCCC1)=N\NC(=O)c1cc2ccccc2cc1O
inactive: Potency [1] | Potency [2] | Potency [3] | Potency [4] | Potency [5]

O=C(CSc1ccc(-c2ccco2)nn1)c1ccc(F)cc1
inactive: Potency [1] | Potency [2] | Potency [3] | Potency [4] | Potency [5]

O=[N+]([O-])c1cc2oc3c(c2c(C=NCc2ccncc2)c1O)CCCC3
inactive: Potency [1] | activation [2] 1.74% [at 17.1 µM, percent relative to cAMP agonist control] | Potency [3] | activity change, negative = inhibition [4] -19.5% [at 30.8 µM] | activation [5] 15.1% [at 30.8 µM]

Cc1oc2c(O)c(O)ccc2c(=O)c1-c1cnn(-c2ccccc2)c1
inactive: Potency [1] | activation [2] 2.28% [at 17.1 µM, percent relative to cAMP agonist control] | Potency [3] | activity change, negative = inhibition [4] -26.8% [at 30.8 µM] | activation [5] 28.8% [at 30.8 µM]

O=C1CC(c2c(F)cccc2Cl)c2c(ccc3ccccc23)N1 (stereo not given)
inactive: Potency [1] | Potency [2] | Potency [3] | Potency [4] | Potency [5]

O=c1ccc(-c2ccccc2)nn1Cc1ccc(F)cc1Cl
inactive: Potency [1] | Potency [2] | Potency [3] | Potency [4] | Potency [5]

CC1=NN(c2ccc(Br)cc2)C(=O)/C1=C/c1cccs1
active: Potency [5] 14.1 µM
inactive: Potency [1] | activation [2] 4.12% [at 17.1 µM, percent relative to cAMP agonist control] | Potency [3] | activity change, negative = inhibition [4] 29.1% [at 30.8 µM]

Cc1ccc(NC(=O)CN2C(=O)S/C(=C/c3ccc(O)c([N+](=O)[O-])c3)C2=O)cc1C
inactive: Potency [1] | Potency [2] | Potency [3] | Potency [4] | Potency [5]

CC1(Cc2ccccc2Cl)C(=O)Nc2c(Cl)cccc21 (stereo not given)
inactive: Potency [1] | activation [2] 10% [at 17.1 µM, percent relative to cAMP agonist control] | Potency [3] | activity change, negative = inhibition [4] -23.5% [at 30.8 µM] | activation [5] 5.68% [at 30.8 µM]

CCC1(c2ccccc2)SCC(c2ccccc2)=NC1=O (stereo not given)
inactive: Potency [1] | Potency [2] | Potency [3] | Potency [4] | Potency [5]

CCOc1cc(-c2c(C#N)c(N)nc3c2CCCC3C)ccc1O (stereo not given)
active: Potency [2] 0.398 µM
inactive: Potency [1] | Potency [3] | Potency [4] | Potency [5]

O=Nc1c(O)c2ccccc2c2ccccc12
inactive: Potency [1] | activation [2] 0.886% [at 17.1 µM, percent relative to cAMP agonist control] | Potency [3] | activity change, negative = inhibition [4] -4.76% [at 30.8 µM] | activation [5] 24.1% [at 30.8 µM]

C[C@@H]1COC(=O)[C@H](NC(=O)OCC2c3ccccc3-c3ccccc32)C/C=C\C[C@@H](CC(=O)N[C@H](CO)Cc2ccccc2)C(=O)N1
inactive: Potency [1] | activation [2] 2.82% [at 17.1 µM, percent relative to cAMP agonist control] | Potency [3] | activity change, negative = inhibition [4] -6.46% [at 30.8 µM] | activation [5] -0.359% [at 30.8 µM]

CCc1ccc(C=C2SC(=S)N(CCCC(=O)Nc3ccc(C(=O)O)cc3)C2=O)cc1
inactive: Potency [1] | Potency [2] | Potency [3] | Potency [4] | Potency [5]

N#Cc1c(NC(=O)C2CC=CCC2C(=O)O)sc2c1CCCCCC2 (stereo not given)
inactive: Potency [1] | activation [2] -2.41% [at 17.1 µM, percent relative to cAMP agonist control] | Potency [3] | activity change, negative = inhibition [4] -15.2% [at 30.8 µM] | activation [5] 6.58% [at 30.8 µM]

Cc1ccc(-c2nnc(Nc3ccc(OCC(N)=O)cc3)c3ccccc23)cc1S(N)(=O)=O
inactive: Potency [1] | Potency [2] | Potency [3] | Potency [4] | Potency [5]

N#Cc1c(-c2ccc(F)cc2)cc(-c2ccccc2)nc1SCC(=O)NCC(=O)O
inactive: Potency [1] | Potency [2] | outcome [3] inactive [at 12.7 µM] | Potency [4] | Potency [5]

Cc1ccc(Cl)cc1NC(=O)Nc1cn(CC(C)C)c(=O)c2ccccc12
inactive: Potency [1] | Potency [2] | outcome [3] inactive [at 12.7 µM] | Potency [4] | Potency [5]

O=C(NCc1ccccc1)C(c1ccc(-c2ccccc2)cc1)n1c(=O)c(-c2ccco2)nc2ccccc21 (stereo not given)
inactive: Potency [1] | activation [2] -1.87% [at 17.1 µM, percent relative to cAMP agonist control] | Potency [3] | activity change, negative = inhibition [4] 1.9% [at 30.8 µM] | activation [5] 21.4% [at 30.8 µM]

Cc1c(C(=O)N2CCN(c3ncccn3)CC2)oc2c(Cl)cccc12
inactive: Potency [1] | Potency [2] | Potency [3] | Potency [4] | Potency [5]

CCc1cccc(NC(=O)COC(=O)/C=C/c2cccs2)c1
inactive: Potency [1] | Potency [2] | Potency [3] | Potency [4] | Potency [5]

CC(/C=C1\SC(=S)N(CCC(=O)Nc2cccc(C(=O)O)c2)C1=O)=C\c1ccccc1
inactive: Potency [1] | activation [2] 9.03% [at 17.1 µM, percent relative to cAMP agonist control] | Potency [3] | activity change, negative = inhibition [4] 19.7% [at 30.8 µM] | activation [5] 16.2% [at 30.8 µM]

OC(c1ccc(F)c(F)c1)c1nc(-c2csc3ccccc23)cs1 (stereo not given)
inactive: Potency [1] | activation [2] 3.04% [at 17.1 µM, percent relative to cAMP agonist control] | Potency [3] | activity change, negative = inhibition [4] -0.286% [at 30.8 µM] | activation [5] 2.58% [at 30.8 µM]

CC(C)(C)C(=O)NC(Nc1cccc2cccnc12)C(Cl)(Cl)Cl (stereo not given)
inactive: Potency [1] | activation [2] 7.17% [at 17.1 µM, percent relative to cAMP agonist control] | Potency [3] | activity change, negative = inhibition [4] -6% [at 30.8 µM] | activation [5] 21.1% [at 30.8 µM]
